Source: PubChem (National Center for Advancing Translational Sciences (NCATS))
Sampled rows, rich in hits. Any-hit rate of the full collection: about 1.7%.
RGS4 inhibitor = inhibitors of human regulator of G protein signaling 4. P49798. Transcreener GDP fluorescence polarization, RGS4-accelerated GTP hydrolysis. Potency, µM (top dose mostly 114 µM), for the others: at the top dose activity change, negative = inhibition, hits mostly inhibitors. actives 0.039% (n = 390,000). AID 504845; also: % is scaled to controls: 0 for no effect and ±100 for the full control effect; nearly all actives have a fitted effect of over 75% in size
Target sequence (P49798 whole entry, looked up): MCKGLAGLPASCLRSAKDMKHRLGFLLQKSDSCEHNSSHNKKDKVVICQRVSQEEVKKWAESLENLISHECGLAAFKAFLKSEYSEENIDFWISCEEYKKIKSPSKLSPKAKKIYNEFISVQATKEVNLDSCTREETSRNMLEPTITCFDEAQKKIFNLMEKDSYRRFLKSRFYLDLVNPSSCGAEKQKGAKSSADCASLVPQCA
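MLSMR compounds (23 nl, pin-transferred) preincubated 10 min at room temperature with a 500nM (2x) first reagent, then RGS4 at 900nM (2x) plus Transcreener GDP mix added; fluorescence polarization (620/688 nm) read before and after 90 min at 30 °C.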
PTHR1 ag = activates the human parathyroid hormone receptor PTHR1. Q03431. Potency, µM (doses to about 115 µM), for the others: top-dose activation, usual class: activators. AID 743266. HEK293 GP2 PTHR1 cells, GloSensor cAMP luminescence, 1 h. actives 0.075% (n = 410,000); also: nearly all actives have a fitted effect of over 55% in size
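HEK-293-derived GP2 cells expressing PTHR1 and a GloSensor cAMP reporter, 3,000/well, plated overnight, given luciferin plus IBMX (each 0.5 mM as added) for 1 h at 37 °C, then compound for 1 h at 37 °C. Luminescence was read after 15 min at room temperature.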
HEK293 tox = cytotoxicity in counter-screen for GLP-1R inverse agonists; HEK293 cAMP-luciferase reporter cells, luminescence, 24 h; Potency, µM (titrated, usually from 38.3 µM), for inactives: top-dose activity change, negative = inhibition, most hits filed as inhibitors; actives 0.13% (n = 410,000); AID 624418;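 also: loss of luciferase light is scored as toxicity; % is scaled to controls: 0 for no effect and ±100 for the full control effect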
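Compound-treated cells are incubated 24 hr at 37 deg C under 5% CO2 after a 12 hour attachment period, then luciferase detection reagent is added and luminescence is measured following 12 min at room temperature; lowered signal indicates toxicity.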
GLP-1R inv ag = inverse agonists of human GLP-1 receptor. Potency, µM (doses to about 38.3 µM), inactives show at the top dose activity change, negative = inhibition, hits mostly inhibitors. HEK293 GLP-1R CRE-luciferase, luminescence, 24 h; GLP-1R form is constitutively active. P43220. actives 1.6% (n = 410,000). AID 624417; also: % is scaled to controls: 0 for no effect and ±100 for the full control effect; nearly all actives have a fitted effect of over 55% in size
Target sequence (P43220 whole entry, looked up): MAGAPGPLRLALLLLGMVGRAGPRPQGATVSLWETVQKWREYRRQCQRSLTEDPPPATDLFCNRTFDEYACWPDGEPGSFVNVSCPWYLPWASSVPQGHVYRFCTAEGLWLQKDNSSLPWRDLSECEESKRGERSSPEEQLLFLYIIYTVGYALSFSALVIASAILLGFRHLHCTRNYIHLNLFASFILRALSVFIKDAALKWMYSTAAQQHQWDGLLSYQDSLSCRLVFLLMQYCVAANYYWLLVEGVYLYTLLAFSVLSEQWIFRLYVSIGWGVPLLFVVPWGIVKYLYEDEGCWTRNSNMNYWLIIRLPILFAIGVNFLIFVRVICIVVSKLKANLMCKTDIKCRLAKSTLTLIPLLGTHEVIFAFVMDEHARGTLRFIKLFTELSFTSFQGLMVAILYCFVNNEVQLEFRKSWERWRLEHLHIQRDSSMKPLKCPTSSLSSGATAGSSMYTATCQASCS
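Cells are plated, allowed 12 hours at 37 deg C, then treated with compounds for 24 hr before luciferase detection reagent is added and luminescence is read after 12 min at room temperature. The HEK293 line carries constitutively active GLP-1R with a cAMP-responsive reporter.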
GLP1R ag = GLP-1 receptor (human) agonism. actives 0.007% (n = 380,000). HEK293 GLP-1R CRE-luciferase, luminescence, 4-6 h; cells express a hypersensitive GLP-1R form. Potency, µM (highest dose often 45.6 µM), for inactives: at the highest dose activation, most hits filed as activators. AID 624172; also: % of control where 0% means no effect
* marks the source's active call; other numbers are inactive results; i = inactive; ? = inconclusive; . = no result given; [ ] = remark or other dose. Calls follow the shape of the dose curve; as a rule, active = well fitted curve in the direction sought with a large enough effect; inconclusive = small, poorly fitted or top-dose-only effect, or another doubt; inactive = no such curve, though single readings can be large; an effect the other way counts as inactive or inconclusive. Potency is read from the fitted curve at half-maximal effect.

SMILES	RGS4 inhibitor	PTHR1 ag	HEK293 tox	GLP-1R inv ag	GLP1R ag
Cc1cc(Cl)ccc1NC(=O)CN1C(=O)COc2ccc(S(=O)(=O)Nc3ccccc3)cc21	4%	-12%	-14%	?	-4%
COc1cc(Cl)c(C)cc1NCC(=O)Nc1cccc(S(=O)(=O)N2CCCC2)c1	-2%	-51%	-15%	8.9µM*	-5%
C=CCNC(=O)c1c(CSc2ccc(Cl)cc2)noc1C(=O)NCc1ccccc1	17%	-4%	2%	7.9µM*	2%
Cc1ccc(C(=O)OCC(=O)N2CCC(c3ccccc3)=N2)cc1	-6%	-2%	-4%	?	8%
COc1cc(O)ccc1-c1nc2cc(C)ccn2c1Nc1ccccc1C	-13%	-7%	-27%	10µM*	.
Cc1cccc(N2CCN(S(=O)(=O)c3ccc(Cl)nc3)CC2C)c1 (stereo not given)	21%	-16%	-4%	?	-5%
COc1ccc(/C=C2\SC(=N)N(c3nccs3)C2=O)cc1OC	-35%	i	-29%	10µM*	33%
Clc1ccc(-c2nc3sccn3c2/C=N/OCc2ccc(Cl)c(Cl)c2)cc1	3µM*	.	.	.	.
O=c1c(-c2ccccc2)nc2ccccc2n1C(CCc1ccccc1)c1nc2ccccc2[nH]1 (stereo not given)	.	0%	-15%	10µM*	.
CCN1CCN(c2ccccc2NC(=O)C(C)Oc2ccc(C(C)=O)cc2)CC1 (stereo not given)	-33%	-9%	-28%	15%	4%
COc1ccccc1CNC(=O)C12CC3CC(CC(C3)C1)C2	?	i	-16%	11µM*	4%
C#CCNC(=O)C[C@@H]1C[C@@]2(C(=O)OC)CC(C)(C)CC=C2N(Cc2ccco2)C1=O	.	-5%	-10%	0%	.
Cc1ccc2cc(NC(=O)c3ccc(C(C)(C)C)cc3)ccc2n1	1%	-29%	-35%	4µM*	-4%
COc1ccc(CCn2c3c(c(=O)[nH]c2=O)C(NC(=O)c2ccccc2)(C(F)(F)F)C(=O)N3)cc1OC (stereo not given)	14%	-26%	0%	12%	.
CC(C)C1(C)NC(c2ccc3c(c2)OCO3)=CC(c2ccccc2O)N1 (stereo not given)	-31%	.	.	.	.
CCOc1ccccc1N=C1SCC(C)N1C(=O)C1CCN(c2ncnc3sc(C)c(C)c23)CC1 (stereo not given)	15%	-26%	-28%	?	-3%
c1ccc(C(c2ccccc2)N2CCN(Cc3nnnn3C3CCCC3)CC2)cc1	-31%	i	-8%	7.9µM*	-27%
Cc1ccccc1C(=O)Nc1cc(-c2cc(C(C)(C)C)oc2C)nn1C	-4%	-43%	-9%	10µM*	23%
C[C@H](CO)N1C[C@H](C)[C@@H](CN(C)C(=O)Nc2ccc(C(F)(F)F)cc2)Oc2c(NC(=O)Nc3ccc(C(F)(F)F)cc3)cccc2C1=O	-10%	-20%	?	11µM*	-11%
COc1cc(/C=C/c2ccc3cccc(O)c3n2)cc(Br)c1OC	8%	-11%	?	4.5µM*	?
COC(=O)c1cccc(NC(=O)Nc2ccc(Cl)c(Cl)c2)c1	-21%	-37%	-28%	?	-17%
Cc1ccc(Cl)c(NC(=O)COC(=O)c2cc[n+]([O-])cc2)c1Cl	-9%	8%	65%	-1%	0%
Cc1ccc(NC2=C(N3CCOCC3)C(=O)c3ccccc3C2=O)cc1	-3%	-96%	10µM*	-13%	13%
COc1ccc(S(=O)(=O)c2c(C(=O)c3ccc(C)c(C)c3)cnc3ccc(F)cc23)cc1	0%	i	-22%	?	.
O=C1COc2ccc(C(=O)CSc3ccccc3C(=O)O)cc2N1	2%	-1%	15%	1%	-1%
SMILES	RGS4 inhibitor	PTHR1 ag	HEK293 tox	GLP-1R inv ag	GLP1R ag
Cc1ccc(Sc2c(O)c3ccccc3n(C)c2=O)cc1	-7%[11.4 µM]	-66%	-8%	0%	-3%
CCCCN(CCCNC(=O)CN1N=C(c2ccccc2)CCC1=O)c1ccccc1	-10%	i	-1%	10µM*	.
CCCCN1C(=O)CN(C2CCCCCC2)C(=O)C1c1ccc(OCCC)c(OC)c1 (stereo not given)	-2%	-9%	12%	12%	.
Cc1ccc(Cn2c(CO)cnc2SCC(=O)Nc2ccc(C)c(Cl)c2)cc1	-33%	-46%	-6%	13µM*	.
Cc1ccccc1NC(=S)NC(=O)c1cc(-c2ccccc2)nc2ccccc12	-1%[11.4 µM]	-3%[57.5 µM]	0%	7.9µM*	-7%
COC(=O)c1cccc(Nc2c3c(nc4ccccc24)CCC3)c1	8%	-31%	?	7.9µM*	14%
Cc1oc(-c2ccc(Cl)cc2)nc1CSCC(=O)NC1CCN(Cc2ccccc2)CC1	-14%	-84%	-8%	?	2%
CCOC(=O)c1c(NC(=O)Cc2ccccc2)sc2c1CC(C)(C)NC2(C)C	3%	-14%	0%	?	?
Cc1ccc(NC(=O)CN(c2ccc(C)cc2)S(=O)(=O)c2cccc3nonc23)cc1	-1%	i	6%	?	-4%
Cc1ccc2c(c1)C(=O)C(=O)N2Cc1ccc(OC(C)C)cc1	-12%	0%	?	1.1µM*	.
CCOc1cc(/C=C2\CN(CC)C/C(=C\c3ccc(O)c(OCC)c3)C2=O)ccc1O	-45%	-21%	-1%	10µM*	-5%
Cc1ccc(N2C(=O)C(CN(C)C)C2c2ccccc2)cc1 (stereo not given)	7%	-4%[57.5 µM]	-6%	11µM*	16%
CCOC(=O)c1c(CC(C)C)csc1NC(=O)c1ccccc1C(=O)O	-10%[56.9 µM]	-3%	-10%	11µM*	-2%
O=C(OCC(F)(F)F)c1cccc(COc2ccc3ccccc3c2)c1	-22%	-14%	1%	2.2µM*	-29%
O=C(Oc1cccc2cccnc12)c1cccc(-n2cnnn2)c1	-17%	i	-5%	0%	-3%
CC1CCN(CC(=O)Nc2ccc(S(=O)(=O)N3CCC(C)CC3)cc2)CC1	-22%	25%	?	?	1%
Cc1ccc([C@@H]2CC=C(C(=O)O)[C@H](c3ccc(Cl)cc3)N2S(=O)(=O)c2ccccc2C)cc1	-6%	-29%	-18%	8.9µM*	-3%
COCCNc1nc(NCc2ccccc2OC)c2sccc2n1	.	-21%	-2%	?	4%
O=C(Oc1ccccc1)c1ccccc1C(=O)Oc1ccccc1	-16%	-52%	-12%	?	16%
